# Assay results published in the supplement of paper PMC3334620.
# The full ranking holds about 33,000 sequences; the median of “E-score (-0.5 to 0.5)” is about -0.011, and the highest 2% start at about 0.28. The full list was thinned out, with the highest values kept by preference.
# Biological target: T1, Gcr1 (UniProt P07261)
# T1 sequence: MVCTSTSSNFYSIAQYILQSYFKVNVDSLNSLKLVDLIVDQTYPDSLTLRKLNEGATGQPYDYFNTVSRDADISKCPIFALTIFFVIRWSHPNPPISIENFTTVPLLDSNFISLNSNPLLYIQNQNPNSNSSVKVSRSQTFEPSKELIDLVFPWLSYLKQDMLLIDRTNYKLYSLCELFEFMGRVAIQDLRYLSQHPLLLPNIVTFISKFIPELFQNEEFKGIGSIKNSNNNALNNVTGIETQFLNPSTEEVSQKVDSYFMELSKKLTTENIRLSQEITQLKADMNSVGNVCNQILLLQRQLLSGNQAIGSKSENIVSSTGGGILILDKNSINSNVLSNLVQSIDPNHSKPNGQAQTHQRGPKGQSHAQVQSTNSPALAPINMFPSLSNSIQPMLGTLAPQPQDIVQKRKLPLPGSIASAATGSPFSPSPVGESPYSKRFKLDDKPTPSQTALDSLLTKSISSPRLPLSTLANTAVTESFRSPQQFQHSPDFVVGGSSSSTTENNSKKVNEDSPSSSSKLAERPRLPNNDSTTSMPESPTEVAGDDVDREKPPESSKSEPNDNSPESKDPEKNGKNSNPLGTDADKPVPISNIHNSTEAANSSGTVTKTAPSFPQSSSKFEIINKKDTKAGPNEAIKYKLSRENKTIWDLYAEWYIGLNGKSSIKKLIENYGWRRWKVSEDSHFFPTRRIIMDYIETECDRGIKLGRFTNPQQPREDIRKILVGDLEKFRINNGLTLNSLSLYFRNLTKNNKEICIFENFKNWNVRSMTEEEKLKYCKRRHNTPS
# Assay: PBM E-score (8-mer binding enrichment) (E-score (-0.5 to 0.5)); higher = stronger / more preferred TF binding
# Conditions: protein concentration: 100 nM; construct: GST-full length
# Procedure: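 Universal 'all 10-mer' protein binding microarrays (Agilent AMADID 015681) probed with GST-tagged S. cerevisiae TFs (full-length or DBD) made by in vitro transcription/translation (PURExpress), about 100-200 nM. Bound TF was detected with fluorescent anti-GST. Each ungapped 8-mer (which stands for itself and its reverse complement) is scored by the PBM enrichment score (E-score), a modified Wilcoxon-Mann-Whitney statistic from -0.5 to +0.5, computed with the Universal PBM Analysis Suite. Scale: above 0.35 generally sequence-specific binding.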
row,Sequence,PBM E-score
1,GTAGGAAC,0.0386
2,CCTAAATC,0.306
3,ACAAGATC,0.0465
4,GACGGACA,-0.264
5,ACCGAACG,0.0306
6,AGTCTTCG,-0.124
7,CGTATAAC,0.269
8,GCATCCGA,0.33
9,CACGCAGA,-0.137
10,GAAGCAGC,0.24
11,CTGGCGCC,0.319
12,GAGCACAC,-0.271
13,CGCATCCA,0.323
14,GAGCCCCA,0.169
15,ACATGTGA,-0.0765
16,CATACTTA,0.0988
17,CGACCGTC,-0.41
18,CGCTGCTA,0.155
19,TAAAGGTA,-0.0155
20,AAGAATCA,0.142
21,ACACGCAG,0.323
22,GCTATTGA,-0.21
23,CAGAGGAA,0.0251
24,AGCAACCC,0.00142
25,GACAAGAC,0.0539

row,Sequence,PBM E-score
1,CGGCAACC,0.29
2,CCGCTTCG,0.0926
3,GATGCTAA,0.372
4,ACGTAGCC,0.14
5,CCGGACGG,-0.116
6,GGATGCTA,0.44
7,TCAGGCCA,-0.118
8,TACCTGAA,0.0937
9,CATACTGG,0.209
10,CCACCGCG,-0.0592
11,GACCACTA,0.179
12,GCGCCCAC,0.317
13,ATGGAACG,-0.0103
14,CAGATGCC,0.217
15,AAAGCCGC,0.0398
16,AGAACCCC,0.0794
17,CAGATTCA,-0.0169
18,AGGAGCCG,0.269
19,AGTGGTGG,0.305
20,AGGGCTTG,-0.209
21,TGCAGCCA,0.00515
22,CAACTGGC,0.0226
23,CAGATAGA,0.0277
24,GGCTACTA,0.219
25,TCCGACAA,-0.0648

row,Sequence,PBM E-score
1,CCGGAAGC,0.439
2,CACAAGAA,0.275
3,GCTTCCAC,0.42
4,AACATCCG,0.164
5,ACCCGGCA,0.125
6,CTAGCACC,0.31
7,CCCGGGTA,-0.031
8,GATTAGGA,0.169
9,AAGGTAAA,0.0141
10,ACGCCGGA,0.0899
11,GCATCCTA,0.4
12,CCCAGTCC,-0.0352
13,AGTGGATA,0.0533
14,ACCACTAT,0.356
15,GGCACCAA,0.335
16,CCCAATAA,0.0668
17,GCGAATTA,-0.00089
18,CGCCCTAG,0.143
19,ACGTGTAT,0.0211
20,CATAGGAA,0.134
21,GCAACCAC,0.267
22,AACGAAGC,0.00062
23,CCATCCGG,-0.0299
24,CAACAGGA,0.226
25,ATACAGGC,0.223

row,Sequence,PBM E-score
1,CGGATCAG,0.11
2,ACGTTGCA,-0.015
3,AAGGGCAC,-0.16
4,ACTTAACC,-0.196
5,GCATCTAA,0.303
6,ACTTCCCA,0.0658
7,AAGCGCCT,0.0782
8,GTCAGGAC,0.00402
9,ACGAAGCT,0.399
10,CGCTTCCA,0.351
11,TCTTCTAA,0.329
12,CATTACAG,-0.0702
13,CCCACAAG,0.0598
14,AGCATCTC,0.121
15,ACCAACCT,-0.0617
16,AGAATGTG,-0.221
17,GCGAAGCC,0.1
18,AATAAGAT,0.0233
19,GCCAGCGA,-0.0966
20,AATCTTGA,0.1
21,GCGCTGCC,0.0863
22,CGACGCTA,0.0406
23,ACGCAGCA,-0.0163
24,GTTCCTAA,0.237
25,TACCCCGA,-0.036

row,Sequence,PBM E-score
1,AGATGACG,-0.0775
2,GTGTTCCA,0.112
3,GCCCGCCC,0.0747
4,ATCCGGAA,0.26
5,CGTGGGGA,0.0446
6,CAAATTGG,0.213
7,ACATTACA,0.178
8,ACGAAGAA,-0.0157
9,AGATAACA,-0.0519
10,TAGTCTGA,-0.0964
11,GAGAATCC,0.236
12,CGGCCCCC,0.0724
13,CAAGACGC,0.238
14,CCCACTAC,0.187
15,GCCACTTA,0.184
16,CTTATAAA,0.291
17,AGAAAGGA,-0.143
18,TGGACCCA,0.104
19,ATTCAGGG,0.123
20,CTCGGGGC,-0.101
21,CCTGGAAG,0.0765
22,CGGTTGGA,0.0351
23,CACAGCCC,-0.232
24,ATCTGGAA,0.333
25,AACCGGAA,0.2

row,Sequence,PBM E-score
1,GACAGACC,-0.157
2,AGGGAAGG,-0.218
3,GGACACTA,0.0929
4,ATTTCCAA,0.0988
5,AGGCGTCA,-0.194
6,CGGGCACA,-0.0928
7,ACCAGCTC,-0.149
8,AGGCGCCA,0.268
9,GGAAGCTA,0.457
10,GGCATCCC,0.4
11,CACCGGAA,0.266
12,CATGCGTC,-0.0513
13,ATACCTTG,-0.108
14,AGACGCAT,0.231
15,ACGCGTCT,0.155
16,GATGGAAA,0.029
17,AGCGTCTC,0.22
18,ATCCTACG,-0.00941
19,AATACAAG,0.293
20,ATCCCTTA,-0.00764
21,AATTTGGA,0.263
22,GGCAACCC,0.176
23,TAGCGATA,-0.0939
24,AAATTGGG,0.295
25,CAGATAGG,0.0828

row,Sequence,PBM E-score
1,CGAAGTAC,-0.022
2,TCGTTTCA,0.077
3,AGGCACTG,-0.0493
4,AACGGGGA,-0.00775
5,CGTGCATC,0.00547
6,ATATCCTC,-0.118
7,AGTTCGAA,-0.0147
8,GCATCCCC,0.351
9,AAGTTCGA,0.0312
10,ATGTTCCA,0.15
11,ATTAAAAC,0.113
12,CAATTGGG,-0.0107
13,GTTACCCA,-0.141
14,CGGGCATA,-0.232
15,GAGTTGCA,-0.0956
16,CAGGACGA,-0.145
17,GCAGGCGA,-0.0907
18,AATAAGAA,0.328
19,AGGCGCCG,0.354
20,AAGATGCT,0.288
21,ACAAAGCT,0.0432
22,AATACTGG,0.369
